Hits are enriched below; roughly 2.4% of the tested compounds scored in any of these assays.
STAT3 blocker: IL-6 driven STAT3 reporter inhibitors, primary screen, U3A cells, luciferase, luminescence, MLSCN library | IL-6 STAT3-luciferase reporter; host cell line lacks STAT1 | inhibition, % at 5.5 µM | 190,000 compounds, 0.89% hits;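 active = inhibition above the mean inhibition across all screened compounds plus 3 SD, cut at about 44% in these data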;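 also: 0% = DMSO only wells and 100% = 100 µM nifuroxazide control wells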
HSP90 inh: HSP90 inhibitors, primary screen, cell lysate, luminescence; 290,000 compounds, 0.91% hits; inhibition, % at 5.6 µM; Rabbit reticulocyte lysate, luciferase refolding luminescence, 3 h; Heat shock protein HSP 90 (rabbit reticulocyte lysate; luciferase refolding);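 active = inhibition above the screen-wide mean plus 3 SD, computed separately per campaign, cut at about 16% in these data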;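 also: 0% = DMSO wells and 100% = 60 µM geldanamycin wells; inhibitors lower the luminescence because luciferase stays unfolded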
HSF1 inh: HSF1 inhibitors in luciferase reporter cells, primary screen, cell-based, NIH3T3, luminescence. activity change, negative = inhibition, % at 7.5 µM (by protocol). 300,000 compounds, 0.77% hits. NIH3T3-HGL HSE-luciferase, MG132-induced, luminescence 8 h; active compounds read low;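 active = more than half of replicate wells show activity change below -50%, luminescence cut by over half; inconclusive = some wells, but at most half, below -50%; inactive = no replicate well below -50%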;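 also: luciferase reports HSF-1 transcriptional activity via heat shock element; 0% = median of DMSO wells and -100% = zero luminescence signal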
STAT1 inh: STAT1 signaling inhibitors, primary screen, cell-based, HTS, luciferase reporter. NIH 3T3 STAT1-luciferase reporter, IFN-gamma, luminescence. inhibition, % at 5.5 µM. 200,000 compounds, 0.35% hits;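 active = inhibition above a set limit, the mean inhibition across all tested compounds plus 3 SD, cut at about 34% in these data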;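 also: 0% = IFN-gamma with DMSO and 100% = IFN-gamma with 300 µM nifuroxazide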
PPC-1+TRAIL kill: compounds killing PPC-1 cancer cells with TRAIL present, primary screen, TRAIL potentiator project, ATPLite luminescence, uHTS | 220,000 compounds, 0.41% hits | PPC-1 cells + TRAIL, ATPLite viability luminescence | AID 1443, 2008 | cell killing (% activity), % at 4 µM or 5 µM;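 active = cell killing above 50% in the first pass at 4 µM, then a duplicate retest at 5 µM averaging 50% or more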;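 also: plate controls were cells with TRAIL plus DMSO for no effect and medium-only wells lacking cells for full effect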
C8 TRAIL sens: viability loss with TRAIL in NB7+C8 cells, primary screen, TRAIL sensitizer project, cell-based, ATPlite luminescence. inhibition (viability loss, TRAIL sensitization), % at 10 µM. 360,000 compounds, 1% hits. AID 624354, 2012;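 active = compounds causing at least 50% loss of cell viability in the single-dose screen, relative to plate controls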
HSP90 confirm: HSP90 inhibitors, confirmation, cell lysate, luminescence. AID 1846, 2009. 2,300 compounds, 64% hits. rabbit reticulocyte lysate, luciferase refolding luminescence, 3 h. shares compounds with HSP90 inh. inhibition, % at 5.9 µM; in the data active = inhibition above about 18%;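 also: 0% = vehicle wells and 100% = reference inhibitor wells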
FLuc counter: firefly luciferase inhibitors, HSP90 counter-screen, confirmation, artefact control for HSP90 inhibitor project, biochemical, luminescence, triplicate | shares compounds with HSP90 inh | purified native firefly luciferase | inhibition, % at 5.9 µM | 2,300 compounds, 48% hits | AID 1847, 2009;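 active = inhibition above the mean inhibition of all tested sample wells plus 3 SD, cut at about 10% in these data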;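 also: 0% = DMSO with luciferase and 100% = wells lacking luciferase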
Target sequence (P08659 whole entry, looked up): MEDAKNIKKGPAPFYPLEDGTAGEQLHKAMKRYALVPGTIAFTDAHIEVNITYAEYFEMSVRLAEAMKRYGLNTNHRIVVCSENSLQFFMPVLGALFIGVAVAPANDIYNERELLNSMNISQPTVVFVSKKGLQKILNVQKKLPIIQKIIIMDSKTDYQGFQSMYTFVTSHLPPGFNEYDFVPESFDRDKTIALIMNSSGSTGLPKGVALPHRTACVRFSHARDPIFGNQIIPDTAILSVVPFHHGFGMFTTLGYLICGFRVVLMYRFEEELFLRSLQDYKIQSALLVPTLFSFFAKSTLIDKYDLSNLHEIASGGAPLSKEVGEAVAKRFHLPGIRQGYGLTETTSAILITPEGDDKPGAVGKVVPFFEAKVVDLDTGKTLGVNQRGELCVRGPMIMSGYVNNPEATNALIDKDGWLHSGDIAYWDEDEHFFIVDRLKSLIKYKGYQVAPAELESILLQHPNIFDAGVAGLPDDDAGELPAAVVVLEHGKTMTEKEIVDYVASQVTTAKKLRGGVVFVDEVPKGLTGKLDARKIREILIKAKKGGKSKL
* = called active by the depositor; ? = inconclusive; . = not tested or not shown.

SMILES	STAT3 blocker	HSP90 inh	HSF1 inh	STAT1 inh	PPC-1+TRAIL kill	C8 TRAIL sens	HSP90 confirm	FLuc counter
CCCc1ccc(C(=O)O/N=C(\N)c2ccccn2)cc1	.	78*	-83*	.	.	89*	75*	89*
COC(=O)c1sccc1S(=O)(=O)Nc1ccc(C(O)(C(F)(F)F)C(F)(F)F)cc1	.	.	.	.	.	7	.	.
CCN1C(=C(C#N)C#N)C=Cc2cc(C)ccc21	17	-4	2	-11	22	1	.	.
COc1ccc(NC(=O)C2(C)CCN2C(=O)c2ccc(C(C)(C)C)cc2)cc1OC (stereo not given)	.	.	.	.	.	20	.	.
O=C(NCCc1ccccc1)c1nccc2ccccc12	.	.	10	.	.	-2	.	.
COC(=O)C[C@H]1CC[C@@H](NC(=O)c2ccncc2)[C@@H](CO)O1	.	.	.	.	.	-6	.	.
CC1=C(C(=O)N(C(C)C)C(C)C)CC(CC(=O)NCc2ccco2)C(=O)N1CCC1=CCCCC1 (stereo not given)	.	.	.	.	.	6	.	.
CCOC(=O)c1ccc(-c2c(-c3ccc4c(c3)OCO4)noc2C)cc1F	.	17*	-9	.	.	15	2	-6
CCN1C(=O)C(CC(=O)Nc2ccc(OC)cc2)N(Cc2ccc(OC)c(OC)c2)C1=S (stereo not given)	.	-1	-5	.	-6	20	.	.
Cc1cc(C)cc(Cn2cc(CN3CC(N4CCSCC4)CS3(=O)=O)nn2)c1 (stereo not given)	.	.	.	.	.	-21	.	.
O=c1[nH]c2cc(Cl)ccc2c(O)c1-c1cccc(Oc2ccccc2)c1	.	.	5	.	.	-5	.	.
O=C(C(=O)N1CCN(c2ccncc2)CC1)c1cccc(Br)c1	.	.	.	.	.	1	.	.
Cc1cc(NS(=O)(=O)c2ccc(Nc3nc(-c4sc(NC(=O)c5ccccc5)nc4C)cs3)cc2)no1	18	33*	.	2	10	.	14	-8
CC1=C(C(=O)N2CCCCCC2)CC(CC(=O)NCC2CCCCC2)C(=O)N1Cc1ccc(F)cc1 (stereo not given)	.	.	.	.	.	7	.	.
[O-]/[N+](=C\c1ccncc1)c1ccc(Br)cc1	2	31*	78	-24	10	12	97*	-10
CC(=O)N1CCC(C(=O)N2c3ccccc3N=C(c3ccc(C(F)(F)F)cc3)C2C(=O)NC(C)(C)C)CC1 (stereo not given)	.	.	.	.	.	-1	.	.
COC(=O)NCCOC(=O)N(O)c1ccc(Br)cc1	14	50*	-5	7	13	5	75*	-20
COc1ccc2nc(N3CCN(C(=O)c4ccc5ncsc5c4)CC3)sc2c1	.	.	3	.	.	14	.	.
CCc1cccc(C)c1NC(=O)c1cccnc1	.	-1	2	.	.	-11	.	.
CCOc1ccc2c(ccc(/C=C/c3cc(C)c4cccnc4c3O)[n+]2C)c1	.	.	.	.	.	37	.	.
COCCCN=C1NN=C(c2cc(C)n(Cc3ccccc3Cl)c2C)CS1	-9	21*	3	-9	0	-9	48*	23*
Nc1ccn([C@@H]2O[C@H](C(=O)N[C@H](CO)c3ccccc3)[C@@H](O)[C@H]2O)c(=O)n1	.	.	.	.	.	-14	.	.
C/C(=N\Nc1nc(C(=O)O)cs1)c1ccccc1	-7	29*	?	0	2	.	-5	-7
CCOC(=O)/C(C#N)=C/c1cc(C)n(-c2ccccc2)c1C	29	54*	-70*	-41	42	50*	65*	64*
O=C(NCCCN1CCOCC1)c1ccc(Cl)c([N+](=O)[O-])c1	.	.	-3	.	.	-11	.	.
